In PubChem BioAssay (NCI) one finds growth data, which are given here for 40 molecules.

This is part of a sample that, as a whole, favours compounds with a hit. Of some 83,000 tested, about 20% had one in any assay.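 Assay: single dose, 48 h. Readout: percent growth (0 = no net growth; negative = cell death). Active: <10.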 Values without a mark were called inactive. Calls of active or inactive are those of the source.

The subject of the first assay is NCI-H522 lung. As to the kind of experiment: NCI-60 one-dose screen, 48 h (100 = growth as untreated, 0 = no growth, -100 = all killed). The following applies: 10 µM unless noted.
With `Oc1c(Cl)cc(Cl)c2ccc(Cn3cc(-c4cc(C(F)(F)F)cc(C(F)(F)F)c4)nn3)nc12`, the growth is -39.4% (active).
Still for that read-out and setting: under `O=C1C(Cl)=C(Oc2ccccc2)C(=O)c2ccccc21` stands -83.3% (active).
`COc1ccccc1Nc1nc2c(s1)C1=CC[C@H]3[C@@H]4CC[C@H]([C@H](C)CCCC(C)C)[C@@]4(C)CC[C@@H]3[C@@]1(C)CC2`: the growth is 106%.
Same read-out and setting: the value for `N#Cc1cccc(-c2c(-c3ccc4ccccc4c3)oc3ccccc3c2=O)c1` was 10.5%.

Another assay concerns A549/ATCC NSCLC. Described as above. The following applies: 10 µM unless noted.
As for `CCCc1cc(NC)nc(S(=O)(=O)CC)n1`, the growth was 105%.
The same measure, in the same setting: the value for `Cc1ccc(Cl)cc1Nc1nc(C(F)(F)F)ccc1C(=O)N/N=C/c1cccnc1` was 27.5%; that for `Cc1ccc(/C=C2\CN(C(=O)OC(C)(C)C)C/C(=C\c3ccc(C)cc3)C2=O)cc1` was 81.5%.
On to `O=C(Nc1cccc([N+](=O)[O-])c1)c1cc2ccccc2cc1O`, for which the growth is 11.1%.
For `NC(=O)c1c(NC(=O)c2ccccc2)sc2c1CCC(=O)C2`, the growth is 30%.
Same read-out and setting: the value for `COc1cc(N2C(=O)[C@H](O)C2c2ccc(SC)cc2)cc(OC)c1OC` (some centres undefined) was 17%.
`Cn1cc(-c2nc(-c3c[nH]c4ccncc34)cs2)c2ccccc21`: the growth is 42.1%.
The same measure, in the same setting: under `OCCNCCCOc1ccc2ncnc(Nc3ccc(Oc4cccc(C(F)(F)F)c4)c(Cl)c3)c2c1` stands 23.8%.
On the same count and under the same terms, the value for `O=S(=O)(NCCNc1cc(-c2c(-c3cccc(O)c3)nc3sccn23)ccn1)c1ccc(C(F)(F)F)cc1` was 28.6%.
On the same count and under the same terms, under `CCOC(=O)c1nc(Nc2ccc(NC(=O)Nc3ccc(F)cc3)cc2)c2ccccc2n1` stands 102%; under `CCN1C(=O)N(CC)C2C1NN=c1s/c(=C\c3cccc([N+](=O)[O-])c3)c(=O)n12` (centres undefined), 20.2%.
As to `C#Cc1cccc(Nc2ncnc3ccc(-c4cnc(N)nc4)cc23)c1`, the growth is 35.9%.
Same read-out and setting: the value for `CCN(CC)CCSc1nc(-c2ccccc2)c(C#N)c(=O)[nH]1` was 113%; that for `CN1C(=O)/C(=C/c2cn(-c3ccccc3)nc2-c2ccccc2)SC1=S` was 102%.
With `O=C1Nc2ccccc2/C1=C\c1nc(-c2ccccc2)n2ccccc12`, the growth was 92.7%.
In the case of `COc1ccc(NC(=O)c2sc3nc(C)c(C(=O)/C=C/c4cccc(OC)c4)cc3c2N)cc1`, the growth is 13.2%.
The same measure, in the same setting: under `Nc1nc2c([nH]1)c1[nH]c3ccccc3c1c1[nH]c3ccccc3c21` stands 85.5%.
On the same count and under the same terms, the value for `Cc1ccc(-c2nc3nc(-c4ccc(F)cc4)nc(N4CCNCC4)c3o2)cc1` was 27.2%; that for `COc1ccc(OC)c(C(=O)/C=C/c2cc3c(c(OC)c2OC)OCO3)c1` was 62.7%.
Regarding `CN1C(=O)/C(=C/c2ccc(C(=O)Nc3ncc(Cc4ccc(Cl)cc4)s3)cc2)SC1=S`, the growth is 48.5%.
Turning to `O=C(OCc1ccc2c(Cl)cc(Cl)c(O)c2n1)n1cncn1`, the growth was 22.1%.
Regarding `C[C@]12C=CC(=O)C=C1CCC1C2[C@@H](O)C[C@@]2(C)C1CC[C@]2(O)C(=O)COC(=O)CCC(=O)O` (some centres undefined), the growth is 71.3%.
The same measure, in the same setting: under `COc1ccc2c(c1)c(-c1noc(C(=O)c3cn(C)c4ccc(Br)cc34)n1)cn2C` stands 84.5%; under `COc1ccc(/C=N/C2=C(C#N)C(c3cccc(Cl)c3)c3c(ccc4ccccc34)O2)cc1` (centres undefined), 44.9%.
For `Cc1ccccc1Cn1cnc2ccc(-c3cc(NC(=O)c4ccc(NC5CCN(C)CC5)cc4)n[nH]3)cc21`, the growth was 84.5%.
Same read-out and setting: under `O=C1CC(N2C(=O)/C(=C/C(Cl)=C\c3ccc([N+](=O)[O-])cc3)SC2=S)C(=O)N1c1ccc(Cl)cc1` (centres undefined) stands 71%; under `CCN(CC)CCOc1ccc(-c2c(-c3ccccc3)c(=O)oc3ccccc23)cc1`, 92%; under `CCNC(=O)c1[nH]cc(-c2ccccc2)c1-c1cc(OC)c2c(c1OC)OCO2`, 96%.
In the case of `Cc1cc(=O)[nH]c2c(C#N)cnn12`, the growth was 97.5%.
Take `COCCn1c(-c2csc(-c3cn(C)c4ccc(OC)cc34)n2)cc2cccnc21`: the growth was 48%.
As for `COC(=O)[C@]1(C)CCC[C@]2(C)[C@H]3C[C@H]4C(C(C)C)=C[C@]3(CC[C@H]21)[C@H]1[C@@H]4[C@@H](OCCC#N)CC[C@@H]1OCCC#N`, the growth is 37.4%.
The same measure, in the same setting: the value for `O=C(NCCCCNC(=O)OCc1ccc2c(Cl)cc(Cl)c(O)c2n1)OCc1ccc2c(Cl)cc(Cl)c(O)c2n1` was 14.8%; that for `COC(=O)c1c2c(c(C)[n+]([O-])c1C)C(=O)C=C(NCc1ccc(Br)cc1)C2=O` was -28.2% (active); that for `CCCCCCNC(=O)Oc1ccc(/C(=C(/C)Cc2ccc(OC)cc2)c2ccc(OCCCN(C)C)cc2)cc1` was 31.9%.
Same read-out and setting: the value for `CCCCCCC1(C)NCCO1` (centres undefined) was 99.4%; that for `CC[C@]12C=CCN3CC[C@@]4(c5cc(NC(=O)CCC(=O)OCc6cn(Cc7ccc(F)cc7)nn6)c(OC)cc5N(C)[C@H]4[C@@](O)(C(=O)OC)[C@@H]1OC(C)=O)[C@@H]32` was 96.5%; that for `Oc1c(Cl)cc(Cl)c2ccc(Cn3cc(-c4cc(C(F)(F)F)cc(C(F)(F)F)c4)nn3)nc12` was 95.5%.
Same read-out and setting: under `O=C1C(Cl)=C(Oc2ccccc2)C(=O)c2ccccc21` stands 100%; under `COc1ccccc1Nc1nc2c(s1)C1=CC[C@H]3[C@@H]4CC[C@H]([C@H](C)CCCC(C)C)[C@@]4(C)CC[C@@H]3[C@@]1(C)CC2`, 103%; under `N#Cc1cccc(-c2c(-c3ccc4ccccc4c3)oc3ccccc3c2=O)c1`, 34.9%.
